# In paper PMC5540273 (PLoS ONE, 2017):
# Read-outs that look alike come from different tables or passages of the source.
# How the values were obtained:
# AAK1 = settings: n = 1
# ABL1-nonphosphorylated = settings: n = 1
# ABL1-phosphorylated = settings: n = 1
# ABL2 = settings: concentration: 1 μM, replicates: in singlicate; n = 1
# ACVR1B = settings: concentration: 1 μM, replicates: in singlicate; n = 1
# ACVR1 = settings: concentration: 1 μM, replicates: in singlicate; n = 1
# ACVR2A = settings: concentration: 1 μM, replicates: in singlicate; n = 1
# ACVR2B = settings: concentration: 1 μM, replicates: in singlicate; n = 1
# ACVRL1 = settings: concentration: 1 μM, replicates: in singlicate; n = 1
# ADCK3 = system: T1, ADCK3; settings: concentration: 1 μM, replicates: in singlicate; n = 1
# T1 construct: gene CABC1
# ADCK4 = settings: concentration: 1 μM, replicates: in singlicate; n = 1
# AKT1 = settings: concentration: 1 μM, replicates: in singlicate; n = 1
# AKT2 = settings: concentration: 1 μM, replicates: in singlicate; n = 1
# AKT3 = settings: concentration: 1 μM, replicates: in singlicate; n = 1
# ALK = settings: concentration: 1 μM, replicates: in singlicate; n = 1
# AMPK-alpha1 = system: T2, AMPK-alpha1; settings: concentration: 1 μM, replicates: in singlicate; n = 1
# T2 construct: gene PRKAA1
# AMPK-alpha2 = system: T3, AMPK-alpha2; settings: concentration: 1 μM, replicates: in singlicate; n = 1
# T3 construct: gene PRKAA2
# ANKK1 = settings: concentration: 1 μM, replicates: in singlicate; n = 1
# ARK5 = system: T4, ARK5; settings: concentration: 1 μM, replicates: in singlicate; n = 1
# T4 construct: gene NUAK1
# ASK1 = system: T5, ASK1; settings: concentration: 1 μM, replicates: in singlicate; n = 1
# T5 construct: gene MAP3K5
# [1] = concentration: 1 μM, replicates: in singlicate
# 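Further: KINOMEscan kinase panel screen.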
smiles,measurement,setting,value
COc1cccc(C(=O)Nc2cccc(Oc3ccc4nc(NC(=O)C5CC5)cn4n3)c2)c1,%Inh,AAK1; [1],27%
same,%Inh,ABL1-nonphosphorylated; [1],100%
same,%Inh,ABL1-phosphorylated; [1],99.7%
same,%Inh,ABL2,96.3%
same,%Inh,ACVR1B,0%
same,%Inh,ACVR1,0%
same,%Inh,ACVR2A,1%
same,%Inh,ACVR2B,18%
same,%Inh,ACVRL1,8%
same,%Inh,ADCK3,10%
same,%Inh,ADCK4,39%
same,%Inh,AKT1,19%
same,%Inh,AKT2,0%
same,%Inh,AKT3,3%
same,%Inh,ALK,0%
same,%Inh,AMPK-alpha1,23%
same,%Inh,AMPK-alpha2,0%
same,%Inh,ANKK1,0%
same,%Inh,ARK5,0%
same,%Inh,ASK1,7%
Cc1occc1-c1ncc(OC[C@@H](N)Cc2c[nH]c3ccccc23)cc1-c1ccc2[nH]nc(C)c2c1.O=C(O)C(F)(F)F [GSK682037],%Inh,AAK1; [1],61%
same,%Inh,ABL1-nonphosphorylated; [1],13%
same,%Inh,ABL1-phosphorylated; [1],33%
same,%Inh,ABL2,47%
same,%Inh,ACVR1B,8%
same,%Inh,ACVR1,0%
same,%Inh,ACVR2A,0%
same,%Inh,ACVR2B,0%
same,%Inh,ACVRL1,0%
same,%Inh,ADCK3,25%
same,%Inh,ADCK4,82%
same,%Inh,AKT1,97%
same,%Inh,AKT2,99.8%
same,%Inh,AKT3,87%
same,%Inh,ALK,24%
same,%Inh,AMPK-alpha1,12%
same,%Inh,AMPK-alpha2,0%
same,%Inh,ANKK1,0%
same,%Inh,ARK5,0%
same,%Inh,ASK1,0%
Cc1ccc(C)c(NC(=O)NC2CCN(c3ccnc(Nc4ccc(F)cc4)n3)C2)c1 (centres unmarked) [GSK1379720],%Inh,AAK1; [1],6%
same,%Inh,ABL1-nonphosphorylated; [1],0%
same,%Inh,ABL1-phosphorylated; [1],0%
same,%Inh,ABL2,7%
same,%Inh,ACVR1B,0%
same,%Inh,ACVR1,14%
same,%Inh,ACVR2A,0%
same,%Inh,ACVR2B,0%
same,%Inh,ACVRL1,0%
same,%Inh,ADCK3,0%
same,%Inh,ADCK4,48%
same,%Inh,AKT1,0%
same,%Inh,AKT2,19%
same,%Inh,AKT3,0%
same,%Inh,ALK,28%
same,%Inh,AMPK-alpha1,7%
same,%Inh,AMPK-alpha2,0%
same,%Inh,ANKK1,0%
same,%Inh,ARK5,0%
same,%Inh,ASK1,0%
O=C(Nc1n[nH]c2cc(-c3ccoc3)ccc12)C1CC1 [SB-738481],%Inh,AAK1; [1],45%
same,%Inh,ABL1-nonphosphorylated; [1],25%
same,%Inh,ABL1-phosphorylated; [1],0%
same,%Inh,ABL2,0%
same,%Inh,ACVR1B,0%
same,%Inh,ACVR1,30%
same,%Inh,ACVR2A,19%
same,%Inh,ACVR2B,46%
same,%Inh,ACVRL1,0%
same,%Inh,ADCK3,0%
same,%Inh,ADCK4,0%
same,%Inh,AKT1,0%
same,%Inh,AKT2,0%
same,%Inh,AKT3,0%
same,%Inh,ALK,0%
same,%Inh,AMPK-alpha1,0%
same,%Inh,AMPK-alpha2,0%
same,%Inh,ANKK1,23%
same,%Inh,ARK5,0%
same,%Inh,ASK1,0%
Nc1ncc(-c2cccnc2)c2scc(-c3ccc4c(c3)CCN4C(=O)Cc3ccccc3)c12 [GSK683281],%Inh,AAK1; [1],24%
same,%Inh,ABL1-nonphosphorylated; [1],94.1%
same,%Inh,ABL1-phosphorylated; [1],54%
same,%Inh,ABL2,62%
same,%Inh,ACVR1B,0%
same,%Inh,ACVR1,0%
same,%Inh,ACVR2A,0%
same,%Inh,ACVR2B,0%
same,%Inh,ACVRL1,3%
same,%Inh,ADCK3,5%
same,%Inh,ADCK4,32%
same,%Inh,AKT1,0%
same,%Inh,AKT2,21%
same,%Inh,AKT3,0%
same,%Inh,ALK,29%
same,%Inh,AMPK-alpha1,97.4%
same,%Inh,AMPK-alpha2,20%
same,%Inh,ANKK1,19%
same,%Inh,ARK5,32%
same,%Inh,ASK1,22%
COc1cc(Nc2nccc(N3CCC(NC(=O)c4cc5ccccc5s4)C3)n2)cc(OC)c1OC (centres unmarked) [GSK1379760],%Inh,AAK1; [1],58%
same,%Inh,ABL1-nonphosphorylated; [1],0%
same,%Inh,ABL1-phosphorylated; [1],0%
same,%Inh,ABL2,7%
same,%Inh,ACVR1B,0%
same,%Inh,ACVR1,28%
same,%Inh,ACVR2A,16%
same,%Inh,ACVR2B,11%
same,%Inh,ACVRL1,0%
same,%Inh,ADCK3,0%
same,%Inh,ADCK4,26%
same,%Inh,AKT1,1%
same,%Inh,AKT2,8%
same,%Inh,AKT3,0%
same,%Inh,ALK,19%
same,%Inh,AMPK-alpha1,45%
same,%Inh,AMPK-alpha2,30%
same,%Inh,ANKK1,12%
same,%Inh,ARK5,17%
same,%Inh,ASK1,20%
c1ccc(-c2cnc3nccnn23)cc1 [AH20685],%Inh,AAK1; [1],0%
same,%Inh,ABL1-nonphosphorylated; [1],0%
same,%Inh,ABL1-phosphorylated; [1],0%
same,%Inh,ABL2,5%
same,%Inh,ACVR1B,0%
same,%Inh,ACVR1,17%
same,%Inh,ACVR2A,0%
same,%Inh,ACVR2B,0%
same,%Inh,ACVRL1,0%
same,%Inh,ADCK3,0%
same,%Inh,ADCK4,17%
same,%Inh,AKT1,0%
same,%Inh,AKT2,0%
same,%Inh,AKT3,0%
same,%Inh,ALK,20%
same,%Inh,AMPK-alpha1,0%
same,%Inh,AMPK-alpha2,0%
same,%Inh,ANKK1,0%
same,%Inh,ARK5,0%
same,%Inh,ASK1,0%
Cn1cc(-c2ccc3c(c2)CCN3C(=O)Cc2cccc(F)c2)c2c(N)ncnc21 [GSK2603358],%Inh,AAK1; [1],18%
same,%Inh,ABL1-nonphosphorylated; [1],58%
same,%Inh,ABL1-phosphorylated; [1],41%
same,%Inh,ABL2,35%
same,%Inh,ACVR1B,0%
same,%Inh,ACVR1,0%
same,%Inh,ACVR2A,0%
same,%Inh,ACVR2B,69%
same,%Inh,ACVRL1,0%
same,%Inh,ADCK3,2%
same,%Inh,ADCK4,35%
same,%Inh,AKT1,0%
same,%Inh,AKT2,9%
same,%Inh,AKT3,0%
same,%Inh,ALK,20%
same,%Inh,AMPK-alpha1,7%
same,%Inh,AMPK-alpha2,22%
same,%Inh,ANKK1,0%
same,%Inh,ARK5,17%
same,%Inh,ASK1,11%
CNC(=O)c1ccccc1Nc1nc(Nc2ccc(N3CCOCC3)cc2)ncc1Cl.Cl [GSK1576028],%Inh,AAK1; 1 µM,89%
same,%Inh,ABL1-nonphosphorylated; 1 µM,98.8%
same,%Inh,ABL1-phosphorylated; 1 µM,99.6%
same,%Inh,ABL2,95.6%
same,%Inh,ACVR1B,85%
same,%Inh,ACVR1,95%
same,%Inh,ACVR2A,18%
same,%Inh,ACVR2B,43%
same,%Inh,ACVRL1,42%
same,%Inh,ADCK3,35%
same,%Inh,ADCK4,44%
same,%Inh,AKT1,42%
same,%Inh,AKT2,62%
same,%Inh,AKT3,0%
same,%Inh,ALK,88%
same,%Inh,AMPK-alpha1,99.2%
same,%Inh,AMPK-alpha2,99.4%
same,%Inh,ANKK1,12%
same,%Inh,ARK5,99.8%
same,%Inh,ASK1,0%
COc1cc(Nc2ncc3c(C)nc(-c4cc5ccccc5[nH]4)n3n2)cc(OC)c1OC [GW869516],%Inh,AAK1; [1],0%
same,%Inh,ABL1-nonphosphorylated; [1],32%
same,%Inh,ABL1-phosphorylated; [1],24%
same,%Inh,ABL2,21%
same,%Inh,ACVR1B,8%
same,%Inh,ACVR1,0%
same,%Inh,ACVR2A,9%
same,%Inh,ACVR2B,24%
same,%Inh,ACVRL1,0%
same,%Inh,ADCK3,22%
same,%Inh,ADCK4,3%
same,%Inh,AKT1,8%
same,%Inh,AKT2,0%
same,%Inh,AKT3,0%
same,%Inh,ALK,0%
same,%Inh,AMPK-alpha1,89%
same,%Inh,AMPK-alpha2,61%
same,%Inh,ANKK1,0%
same,%Inh,ARK5,0%
same,%Inh,ASK1,0%
